D3 ag – activates the human D3 dopamine receptor | P35462 | D3R DiscoveRx beta-arrestin cells, luminescence, 90 min | actives 0.58% (n = 410,000) | AID 652048 | max activation, %; in the data active means max activation above about 30%; further: 0% is about no effect
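Agonist-mode cell screen: cells plated at 1500/well and incubated overnight at 37 °C, then exposed to library compounds for 90 min at 37 °C. Detection reagent was added for 30–60 min at room temperature, and luminescence was read.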
D1 PAM – enhances dopamine response at the human D1 receptor; AID 504651; P21728; actives 0.036% (n = 360,000); potentiation, % at 10 µM; HEK293 TREx D1 cells, calcium flux, dopamine EC20 potentiation; in the data active means potentiation above about 30%; further: 0% is about no effect
Target sequence (P21728 whole entry, looked up): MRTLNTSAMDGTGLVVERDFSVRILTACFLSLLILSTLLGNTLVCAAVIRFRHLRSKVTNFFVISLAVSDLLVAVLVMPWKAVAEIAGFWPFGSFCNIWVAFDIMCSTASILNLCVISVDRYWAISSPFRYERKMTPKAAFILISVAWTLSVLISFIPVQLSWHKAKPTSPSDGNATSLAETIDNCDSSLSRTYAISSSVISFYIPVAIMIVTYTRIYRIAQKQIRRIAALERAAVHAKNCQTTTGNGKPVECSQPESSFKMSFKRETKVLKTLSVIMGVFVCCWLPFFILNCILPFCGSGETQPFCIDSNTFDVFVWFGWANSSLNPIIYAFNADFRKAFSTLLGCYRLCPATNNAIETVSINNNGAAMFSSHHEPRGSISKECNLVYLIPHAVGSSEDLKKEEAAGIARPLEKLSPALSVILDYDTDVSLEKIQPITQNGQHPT
D1 agonist – agonists of human D1 dopamine receptor | P21728 | actives 1% (n = 360,000) | activation, % at 2 µM | HEK293 T-REx D1 cells, calcium flux, agonist mode; in the data active means activation above about 30%; further: 0% is about no effect
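Inducible HEK293 T-REx D1 cells, force-coupled to calcium signalling, were plated at 4000 cells/well with tetracycline and held overnight at 30 C. After no-wash calcium dye loading, compound-evoked calcium rise over 180 s flagged agonists.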
D1 antag – human D1 dopamine receptor antagonism; P21728; HEK293 TREx D1 cells, calcium flux, dopamine EC80; hits give low values; activity change, negative = inhibition, % at 10 µM; actives 3.2% (n = 360,000); in the data active means activity change below about -30%; further: on the % scale 0 is the no-effect control and ±100 the full control effect
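Inducible Hek293 Trex D1 cells (tetracycline, overnight, 30 C). Calcium dye 30–90 min RT. Antagonist mode: EC80 dopamine added after 180 s compound read.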
DRD3 antagonist – D3 dopamine receptor (human) antagonism; actives 2.5% (n = 360,000); D3R cells, DiscoveRx beta-arrestin luminescence, antagonist mode; hits give low values; max response, negative = inhibition, %; P35462; in the data active means max response below about -50%; further: on the % scale 0 is the no-effect control and ±100 the full control effect
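Cells expressing the human receptor were seeded at 1500 cells/well, incubated overnight at 37 degrees C in 5% CO2, then exposed to library compounds with dopamine controls for 90 minutes at 37 degrees C before luminescent detection.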
* hit, by the source's call; ? = inconclusive; nt = no result given. This is a sample that favours compounds with a hit; in the whole collection about 6% have one here.

SMILES	D3 ag	D1 PAM	D1 agonist	D1 antag	DRD3 antagonist
COc1cc(/C=C2\SC(=S)N(C(C(=O)O)c3ccccc3)C2=O)ccc1O (configuration not stated)	-2	13	82*	16	?
CCc1ccc(S(=O)(=O)c2nnn3c2nc(NCCc2ccccc2)c2sccc23)cc1	-10	4	4	-27	nt
CSc1ccc(C2c3c(-c4ccccc4O)n[nH]c3C(=O)N2Cc2ccncc2)cc1 (configuration not stated)	6	3	1	-2	nt
CCc1cccc(C)c1NC(=O)CSc1nc(C)cc(C)c1C(=O)Nc1ccccc1	-3	2	5	1	nt
C[C@H](CO)N1C[C@H](C)[C@@H](CN(C)C(=O)c2cnccn2)Oc2cc(C#CCC3CCCC3)ccc2S1(=O)=O	-7	nt	nt	nt	-61*
CC1=C(C(=O)Nc2ccccc2)C(c2ccccc2)N2C(=O)CSC2=N1 (configuration not stated)	-3	-4	1	-6	-4
COc1ccc(S(=O)(=O)N(CCc2ccccc2)CC(=O)Nc2cc(C)cc(C)c2)cc1OC	-10	1	7	-36*	nt
CCOCCCNC(=S)N1CCN(c2nc(-c3ccc(F)cc3)cs2)CC1	9	-9	6	-31*	28
CC(C)(C)c1ccccc1OCCCCCNCCO	-25	-6	33*	18	-86*
COc1cc(C)c(C(C)C)cc1S(=O)(=O)N1CCN(C)CC1	0	-9	1	-46*	-18
O=C(c1ccccc1Cl)N1CCCC(c2nc3c(nnn3Cc3ccc(F)cc3F)c(=O)[nH]2)C1 (configuration not stated)	-10	3	-3	5	nt
O=C1CCCc2nc(N3CCCCC3)sc21	8	4	1	-20	-59*
CCOc1ccc(NC(=O)CSc2nccn2-c2cccc(C)c2C)cc1	-9	-5	3	2	nt
Cc1csc(NC(=O)C2CCN(S(=O)(=O)c3ccccc3F)CC2)n1	-5	-11	24	-38*	-19
N#Cc1cc2ccccc2nc1SCC(=O)Nc1ccc(S(=O)(=O)N2CCCC2)cc1	10	5	41*	-5	3
CCOC(=O)c1ccc(CN(Cc2ccc(F)cc2)S(=O)(=O)c2cc(C(=O)Nc3ccccc3CC)ccc2F)cc1	0	-2	12	6	nt
Cc1ccc2c(c1)N(C(=O)C1CCN(S(=O)(=O)c3c(C)noc3/C=C/c3ccccc3F)CC1)CCO2	1	0	10	-39*	nt
Oc1c(C(Nc2nccs2)c2ccc(C(F)(F)F)cc2)ccc2cccnc12 (configuration not stated)	39*	5	4	-10	27
CCOC(=O)c1[nH]c2ccccc2c1NC(=S)Nc1ccccc1	0	-2	-1	9	16
CCCCNc1c2c3c(cccc3n(C)c1=O)C(=O)c1ccccc1-2	-5	-7	326*	-47*	12
COc1ccccc1OC(=O)c1cc2ccccc2oc1=O	4	-4	-4	4	-5
O=C(O)COn1c(-c2ccccc2)nc2ccc(Cl)cc21	2	-4	1	-8	3
Cc1cc(Sc2nc(N)ncc2[N+](=O)[O-])ncn1	-7	-3	-2	31	-60*
CNC(=O)/C(C#N)=C\c1ccc(CNS(=O)(=O)c2ccccc2)o1	-5	-10	1	-17	-26
Cc1ccc(C(=O)N2CCCC(N(C)Cc3ccccc3)C2)s1 (configuration not stated)	-12	1	1	-7	-62*

Assay outcomes deposited in PubChem BioAssay by National Center for Advancing Translational Sciences (NCATS).
